Test results taken from PubChem BioAssay AID1159580 (chemical genetic matrix, 2015).
In all, about 5,500 compounds went through this assay and about 2,000 (36%) were called active. About 18% were inconclusive and are not listed. Cut-off read from the data, not from the text of the source: active = normalized growth mostly below about 0.91 (no sharp cut-off); inconclusive = no clear call, values can overlap the other calls; inactive = mostly above about 0.92. This is one part of the list.

Experiment: chemical genetic growth profiling, strain panel (AID 1159580);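 note: tested at 20 µM; growth read once vehicle control cultures reached saturation at 30 °C; 1 = growth at the plate median or of vehicle wells; lower values mean less growth of the strain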
Conditions: growth OD

Measured: normalized growth

CCC(C)C(=O)OC1[C@@H]2CC3=C4CC(=O)O[C@@H](c5ccoc5)[C@]4(C)CCC3[C@@](C)(C2=O)[C@@H](CC(=O)OC)C1(C)C (stereo partly specified)
inactive: S. cerevisiae deletion strains, locus YJL187C, strain SWE1, stronger effect = lower value 1.01 | S. cerevisiae deletion strains, locus YJR066W, strain TOR1, stronger effect = lower value 0.91 | S. cerevisiae deletion strains, locus YJR075W, strain HOC1, stronger effect = lower value 1.01 | S. cerevisiae deletion strains, locus YKL009W, strain mrt4, stronger effect = lower value 0.965 | S. cerevisiae deletion strains, locus YKL068W, stronger effect = lower value 0.999 | S. cerevisiae deletion strains, locus YKL085W, strain MDH1 (second series), stronger effect = lower value 0.988 | S. cerevisiae deletion strains, locus YKL085W, strain MDH1, stronger effect = lower value 0.988 | S. cerevisiae deletion strains, locus YKL160W, strain elf1, stronger effect = lower value 1.01 | S. cerevisiae deletion strains, locus YKR001C, strain vps1, stronger effect = lower value 1.01 | S. cerevisiae deletion strains, locus YKR026C, strain gcn3, stronger effect = lower value 1.01 | S. cerevisiae deletion strains, locus YKR091W, strain srl3, stronger effect = lower value 1 | S. cerevisiae deletion strains, locus YLL001W, strain dnm1, stronger effect = lower value 1.01 | S. cerevisiae deletion strains, locus YLL026W, stronger effect = lower value 1 | S. cerevisiae deletion strains, locus YLL041C, strain sdh2, stronger effect = lower value 1.01 | S. cerevisiae deletion strains, locus YLR027C, strain aat2, stronger effect = lower value 1.02 | S. cerevisiae deletion strains, locus YLR039C, strain RIC1, stronger effect = lower value 0.974 | S. cerevisiae deletion strains, locus YLR058C, strain SHM2, stronger effect = lower value 1.01 | S. cerevisiae deletion strains, locus YLR102C, strain apc9, stronger effect = lower value 1 | S. cerevisiae deletion strains, locus YLR113W, strain HOG1, stronger effect = lower value 1.03 | S. cerevisiae deletion strains, locus YLR221C, strain rsa3, stronger effect = lower value 0.998 | S. cerevisiae deletion strains, locus YLR258W, strain gsy2, stronger effect = lower value 1.01 | S. cerevisiae deletion strains, locus YLR262C, strain YPT6 (second series), stronger effect = lower value 0.947 | S. cerevisiae deletion strains, locus YLR268W, strain sec22, stronger effect = lower value 0.989 | S. cerevisiae deletion strains, locus YLR320W, strain mms22, stronger effect = lower value 1.01 | S. cerevisiae deletion strains, locus YLR342W, strain FKS1 (second series), stronger effect = lower value 1 | S. cerevisiae deletion strains, locus YLR342W, strain FKS1, stronger effect = lower value 1 | S. cerevisiae deletion strains, locus YLR357W, strain rsc2, stronger effect = lower value 0.991 | S. cerevisiae deletion strains, locus YLR370C, strain arc18, stronger effect = lower value 1.01 | S. cerevisiae deletion strains, locus YLR371W, strain rom2, stronger effect = lower value 1 | S. cerevisiae deletion strains, locus YLR384C, strain iki3, stronger effect = lower value 1.02 | S. cerevisiae deletion strains, locus YLR418C, strain cdc73, stronger effect = lower value 1.04 | S. cerevisiae deletion strains, locus YML016C, strain PPZ1, stronger effect = lower value 0.997 | S. cerevisiae deletion strains, locus YML032C, strain rad52, stronger effect = lower value 1.01 | S. cerevisiae deletion strains, locus YML120C, strain ndi1, stronger effect = lower value 1 | S. cerevisiae deletion strains, locus YML124C, strain tub3, stronger effect = lower value 1.01 | S. cerevisiae deletion strains, locus YMR058W, strain fet3, stronger effect = lower value 1.01 | S. cerevisiae deletion strains, locus YMR078C, strain ctf18, stronger effect = lower value 1.01 | S. cerevisiae deletion strains, locus YMR125W, strain sto1, stronger effect = lower value 1 | S. cerevisiae deletion strains, locus YMR129W, stronger effect = lower value 1.01 | S. cerevisiae deletion strains, locus YMR205C, strain PFK2, stronger effect = lower value 1 | S. cerevisiae deletion strains, locus YMR223W, strain ubp8, stronger effect = lower value 1 | S. cerevisiae deletion strains, locus YMR231W, strain pep5, stronger effect = lower value 0.973 | S. cerevisiae deletion strains, locus YMR307W, strain GAS1, stronger effect = lower value 1.05 | S. cerevisiae deletion strains, locus YNL067W, strain RPL9B, stronger effect = lower value 1.03 | S. cerevisiae deletion strains, locus YNL071W, strain lat1, stronger effect = lower value 1.01 | S. cerevisiae deletion strains, locus YNL128W, strain TEP1, stronger effect = lower value 0.995 | S. cerevisiae deletion strains, locus YNL183C, strain NPR1, stronger effect = lower value 0.927 | S. cerevisiae deletion strains, locus YNL209W, strain ssb2, stronger effect = lower value 1 | S. cerevisiae deletion strains, locus YNL233W, strain BNI4, stronger effect = lower value 0.995 | S. cerevisiae deletion strains, locus YNL248C, strain rpa49, stronger effect = lower value 1 | S. cerevisiae deletion strains, locus YNL250W, strain rad50, stronger effect = lower value 1.03 | S. cerevisiae deletion strains, locus YNL271C, strain bni1, stronger effect = lower value 1 | S. cerevisiae deletion strains, locus YNL298W, strain CLA4, stronger effect = lower value 1.02 | S. cerevisiae deletion strains, locus YNL307C, strain MCK1, stronger effect = lower value 1 | S. cerevisiae deletion strains, locus YNL322C, strain KRE1 (second series), stronger effect = lower value 0.999 | S. cerevisiae deletion strains, locus YNR049C, strain mso1, stronger effect = lower value 1.01 | S. cerevisiae deletion strains, locus YNR052C, strain pop2, stronger effect = lower value 1.01 | S. cerevisiae deletion strains, locus YOL012C, strain htz1 1.11 | S. cerevisiae deletion strains, locus YOL147C, strain pex11, stronger effect = lower value 1 | S. cerevisiae deletion strains, locus YOR001W, strain rrp6, stronger effect = lower value 1.01 | S. cerevisiae deletion strains, locus YOR061W, strain CKA2, stronger effect = lower value 0.995 | S. cerevisiae deletion strains, locus YOR069W, strain VPS5, stronger effect = lower value 1.01 | S. cerevisiae deletion strains, locus YOR070C, strain gyp1, stronger effect = lower value 1.01 | S. cerevisiae deletion strains, locus YOR080W, strain dia2, stronger effect = lower value 0.996 | S. cerevisiae deletion strains, locus YOR083W, strain WHI5, stronger effect = lower value 1 | S. cerevisiae deletion strains, locus YOR106W, strain vam3, stronger effect = lower value 1.02 | S. cerevisiae deletion strains, locus YOR136W, strain idh2, stronger effect = lower value 0.994 | S. cerevisiae deletion strains, locus YOR144C, strain elg1, stronger effect = lower value 1.01 | S. cerevisiae deletion strains, locus YOR184W, strain ser1, stronger effect = lower value 0.983 | S. cerevisiae deletion strains, locus YOR231W, strain MKK1, stronger effect = lower value 0.973 | S. cerevisiae deletion strains, locus YOR265W, strain rbl2, stronger effect = lower value 0.999 | S. cerevisiae deletion strains, locus YOR270C, strain vph1, stronger effect = lower value 1.03 | S. cerevisiae deletion strains, locus YOR290C, strain snf2, stronger effect = lower value 0.978 | S. cerevisiae deletion strains, locus YOR316C, strain cot1, stronger effect = lower value 1 | S. cerevisiae deletion strains, locus YPL051W, strain arl3, stronger effect = lower value 1 | S. cerevisiae deletion strains, locus YPL078C, strain atp4, stronger effect = lower value 1.04 | S. cerevisiae deletion strains, locus YPL106C, strain sse1, stronger effect = lower value 1.01 | S. cerevisiae deletion strains, locus YPL240C, strain hsp82, stronger effect = lower value 1 | S. cerevisiae deletion strains, locus YPL241C, strain CIN2, stronger effect = lower value 0.998 | S. cerevisiae deletion strains, locus YPL256C, strain CLN2, stronger effect = lower value 0.943 | S. cerevisiae deletion strains, locus YPR119W, strain clb2, stronger effect = lower value 1.01 | S. cerevisiae deletion strains, locus YPR141C, strain kar3, stronger effect = lower value 1.01 | S. cerevisiae deletion strains, locus YPR163C, strain tif3, stronger effect = lower value 1 | S. cerevisiae deletion strains, locus YPR167C, strain met16, stronger effect = lower value 0.995 | S. cerevisiae deletion strains, strain wtn01, stronger effect = lower value 0.993 | S. cerevisiae strains, strain wild type, stronger effect = lower value 0.978
